AMA1-RON2 inh = disrupts binding of P. falciparum AMA1 to RON2 | AlphaScreen AMA1-biotinylated RON2 peptide binding | Potency, µM (highest dose often 58.2 µM), inactives show at the top dose activity change, negative = inhibition, most hits filed as inhibitors | hit rate 0.2% among 360,000;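 further: potency means the concentration at half of the fitted maximal effect; 0% = vehicle wells and -100% = peptide control; nearly all actives have a fitted effect of over 45% in size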
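AMA1 (3D7) with his tag at 25 nM final met compounds first, then biotinylated RON2 peptide at 25 nM; detection used donor plus acceptor beads, 10 µg/mL apiece, read by AlphaScreen after 30 min at room temperature.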
Shiga inhibitor = blocks Shiga toxin action in Vero cells; Vero cells, Shiga toxin protein synthesis inhibition reporter; inhibition, % at 38.7 µM; hit rate 9.2% among 290,000; AID 2315; in the data active means inhibition mostly above about 28%, no sharp cut-off; inactive means mostly below about 43%; further: 0% is about no effect
Cycloheximide cs = affects cycloheximide protein synthesis inhibition readout, counter-screen; cell reporter, cycloheximide protein synthesis inhibition counterscreen; hit rate 12% among 300,000; max response, %; in the data active means max response mostly above about 13%, no sharp cut-off; inactive means mostly below about 14%; further: read at 38.3 µM for the half of the compounds with a filed dose; 0% is about no effect
AmpC detergent = blocks E. coli AmpC beta-lactamase in detergent assay. Potency, µM (highest dose often 114 µM), for inactives: top-dose activity change, negative = inhibition, most hits filed as inhibitors. AID 485294. P00811. AmpC hydrolysis of nitrocefin, absorbance 480 nm, 0.01% Triton. hit rate 0.041% among 370,000;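 further: potency means the concentration at half of the fitted maximal effect; 0% = no-compound wells and -100% = no-enzyme wells; nearly all actives have a fitted effect of over 25% in size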
Target sequence (P00811 whole entry, looked up): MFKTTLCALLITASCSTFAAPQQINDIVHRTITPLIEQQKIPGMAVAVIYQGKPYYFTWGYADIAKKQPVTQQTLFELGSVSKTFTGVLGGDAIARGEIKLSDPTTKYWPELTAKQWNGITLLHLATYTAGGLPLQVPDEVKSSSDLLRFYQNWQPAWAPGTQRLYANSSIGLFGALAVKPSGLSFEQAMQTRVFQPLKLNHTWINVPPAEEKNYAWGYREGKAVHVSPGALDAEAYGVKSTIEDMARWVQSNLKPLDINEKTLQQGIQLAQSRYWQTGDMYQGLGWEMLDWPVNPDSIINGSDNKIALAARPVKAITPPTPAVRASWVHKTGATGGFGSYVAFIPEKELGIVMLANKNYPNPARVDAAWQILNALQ
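AmpC (5.3 nM in the dispensed reagent) in 20 mM phosphate pH 7.0 with 0.01% (detergent screen) or 0.0001% Triton X-100 was preincubated with compounds for 15 min at room temperature. Nitrocefin was then added from an 800 uM solution, and hydrolysis was followed at 480 nm.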
AmpC no deterg = inhibitors of E. coli AmpC beta-lactamase without detergent. P00811. AmpC nitrocefin hydrolysis, absorbance 480 nm, 0.0001% Triton. Potency, µM (top dose mostly 57.1 µM), without a hit: at the top dose activity change, negative = inhibition, actives largely listed as inhibitors. hit rate 0.52% among 330,000. AID 485341;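 further: potency means the concentration at half of the fitted maximal effect; plate controls were no compound for no effect and no enzyme for full effect; nearly all actives have a fitted effect of over 20% in size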
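AmpC (5.3 nM in the dispensed reagent) in 20 mM phosphate pH 7.0 with 0.01% (detergent screen) or 0.0001% Triton X-100 was preincubated with compounds for 15 min at room temperature. Nitrocefin was then added from an 800 uM solution, and hydrolysis was followed at 480 nm.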
SARS PLP yeast = SARS-CoV PLP inhibition in yeast | S. cerevisiae expressing SARS-CoV PLpro, growth rescue | Potency, µM (top dose mostly 32.9 µM), inactives show at the top dose activity, positive = growth rescue, hits mostly activators | hit rate 0.19% among 330,000; calls by dose curve; further: potency means the concentration at half of the fitted maximal effect; 0% is about no effect; nearly all actives have a fitted effect of over 55% in size
The depositor's hits bear a star; ? = inconclusive; · = no result given; [ ] = remark or other dose. Only a selection was taken, and hits are over-represented in it overall. Unless noted, the call rests on the fitted dose curve; in most records, active means well fitted curve in the direction sought with a large enough effect; inconclusive means small, poorly fitted or top-dose-only effect, or another doubt; inactive means no such curve, though single readings can be large; an effect the other way counts as inactive or inconclusive.

SMILES	AMA1-RON2 inh	Shiga inhibitor	Cycloheximide cs	AmpC detergent	AmpC no deterg	SARS PLP yeast
COc1cccc2c(Nc3ccccc3C)cc(C)nc12	0%	-8	-3	2%	-18%	0%
COCCN(C(=O)Nc1ccccc1OC)c1nc2ccccc2s1	5%	30*	26*	-6%	-3%	4%
Cc1cc(C)nc(/N=C(\N)N2CCCCCC2)n1	34%	15	-3	-4%	-19%	-1%
O=C(OC(C(=O)NCc1ccco1)C(OC(=O)c1ccccc1)C(=O)NCc1ccco1)c1ccccc1 (stereo not given)	-6%	66*	17*	-11%	?	19%
COc1ccc(CCNC(=O)c2ccc(=O)[nH]c2)cc1	0%	26	0	-4%	-17%	2%
Cc1ccc(Cc2cc(C)n[nH]c2=O)cc1	-3%	-3	-3	-2%	-12%	-1%
CCCOc1ccc(-c2nc(SCC(=O)c3ccc(Cl)cc3)n[nH]2)cc1	·	·	·	-4%	·	·
Cc1ccc2cc3cc(C(=O)N4CCCCC4C)oc3nc2c1 (stereo not given)	3%	61*	21*	?	31%	-1%
Cc1c(NC(=O)c2ccc(-c3ccccc3)cc2)cccc1C(=O)O	-12%	66*	35*	-1%	-23%	0%
c1ccc(CNc2ncnc3c2oc2ccccc23)nc1	5%	59*	23*	-1%	-10%	-3%
c1ccc(Cn2nnc(-c3ccccc3)n2)cc1	13%	94*	35*	-5%	-16%	8%
CC[N+]1(C)CCC(=C2c3ccccc3CC(=O)c3sccc32)CC1 (stereo not given)	-4%	-8	-3	2%	-1%	-5%
COC(=O)CSc1nc2sccc2c(=O)n1-c1ccccc1	-17%	-13	-2	-9%	-20%	3%
C/C=C(\NC(C)=O)c1ccccc1	0%	·	·	-1%	-16%	5%
CCOC(=O)CNC(=O)C(CO)NC(=O)OCc1ccccc1 (stereo not given)	1%	6	26*	-12%	-16%	-1%
Cc1ccc(-c2nnn(CC(=O)N(c3ccc4c(c3)OCCO4)C(C(=O)NCC3CCCO3)c3ccc(F)cc3)n2)o1 (stereo not given)	-7%	9	14	2%	59%	-7%
Brc1ccc(CN2CCN(c3ccccc3)CC2)o1	-21%	-8	-1	?	-15%	6%
CC(=O)Nc1ccc(NC(=O)CCn2nnc3ccccc32)cc1	0%	16	10	-2%	90%	-1%
Cc1ccc(S(=O)(=O)Oc2ccc(/C=N/NC(=O)c3nn(C)cc3Cl)cc2)cc1	5%	21	9	-11%	-10%	3%
N/C(=N\OC(=O)c1cccc(Br)c1)c1ccc(Br)cc1	7%	0	-1	1%	-30%	-6%
N#Cc1ccc(NC(=O)Nc2ccc(Cl)cc2)cc1	7%	61*	38*	-2%	?	-41%
CCN1CCN(c2nc(N)c([N+](=O)[O-])c(Nc3ccc(C)c(C)c3)n2)CC1	-8%	-12	-5	0%	-23%	7%
CC(=O)Nc1ccc(N/C=C(\C=O)c2nc3ccccc3o2)cc1	-12%	-11	14	6%	-11%	0%
O=c1oc(-c2ccc(Br)cc2)nc2ccccc12	3%	·	26*	-10%	-8%	2%
COc1ccc(C2/C=C\CN(C(=O)CC(C)(C)C)C(C)C(=O)N2Cc2ccc(F)cc2)cc1 (stereo not given)	·	-7	6	·	·	·
SMILES	AMA1-RON2 inh	Shiga inhibitor	Cycloheximide cs	AmpC detergent	AmpC no deterg	SARS PLP yeast
COc1ccc(C2Nc3ccccc3-c3cc(C)nn32)cc1OC (stereo not given)	·	·	·	9%	·	·
CC1CCC/C(=N\Nc2ccc(Cl)c(C(=O)O)c2)C1 (stereo not given)	12%	60*	165*	?	-14%	-18%
COc1ccc(Nc2nccc3c2nnn3C)cc1	-4%	97*	45*	-12%	-14%	-18%
C/C(=N/N1CCN(c2ccccc2)CC1)c1cccc([N+](=O)[O-])c1	-23%	64*	33*	-12%	-18%	-3%
Cc1ccc2occ(/C=N/NC(=O)[C@@H](N)Cc3ccccc3)c(=O)c2c1	85%	-5	0	1%	-36%	3%
Cc1ccc2nc(NC3=NCN(Cc4ccccc4)CN3)nc(C)c2c1	·	-18	1	-7%	4%	1%
COc1cccc(C(=O)Nc2cc(C(=O)NCCc3ccccc3)ccc2Cl)c1	2%	34	20*	-2%	-57%	-1%
FC(F)Oc1ccccc1/C=N/n1cnc2ccccc21	0%	116*	50*	?	14%	-12%
O=C1CC(N2CCN(S(=O)(=O)c3cccc(C(F)(F)F)c3)CC2)C(=O)N1Cc1ccccc1 (stereo not given)	12%	-1	-4	-15%	76%	-12%
Cc1ccc(NC(=O)c2cn(-c3cccc(C)n3)cn2)cc1	4%	90*	39*	-1%	-5%	-4%
Cc1nc2ccc(S(=O)(=O)N(CC(=O)Nc3ccc(Cl)cc3)Cc3ccccc3)cc2s1	·	·	·	2%	·	·
COc1cc2[nH]c(C(=O)N(C)Cc3ccccc3)cc2c(OC)c1OC	-10%	-6	1	2%	34%	-3%
CCN(CC)CCCN(Cc1cc2cc3c(cc2[nH]c1=O)OCCO3)C(=O)Nc1ccc(F)cc1	2%	78*	14*	11%	36%	9%
Cc1cccc(-c2ncc(CN3CCN(C4CCCC4)C(CCO)C3)cn2)c1 (stereo not given)	-20%	-9	-1	-5%	-24%	0%
CCc1ccc(CNC(=O)CN2CCSc3ccccc32)cc1	·	·	·	0%	·	·
CCOc1ccc(C2CC(=O)Nc3c2c(=O)nc(SCc2ccccc2C)n3C)cc1OC (stereo not given)	·	·	·	2%	·	·
COc1ccccc1C(CNC(=O)c1ccc(NS(=O)(=O)c2ccc(C(C)=O)cc2)cc1)N1CCCC1 (stereo not given)	0%	·	·	·	·	·
O=C(CN1C(=O)COc2ccccc21)NCCN1CCC(Cc2ccccc2)CC1	-4%	-30	-5	1%	44%	5%
S=C(Nc1ccccc1)Nc1ccc(Br)cc1	13%	31	15*	-7%	-46%	-5%
CC(=O)n1nc(-c2ccco2)nc1N	-5%	-16	-1	-4%	-22%	1%
Cc1cc(C)nc(N/N=C/c2ccccc2OCc2ccc(Cl)cc2)n1	7%	41	13	?	-35%	-34%
CCOc1ccc2nc(/N=C/c3c(C)[nH]n(-c4ccc(C)cc4)c3=O)sc2c1	1%	33	33*	?	-6%	-77%
CCc1ccc(NC(=S)NCc2ccccc2)cc1	7%	142*	34*	3%	-31%	3%
CC(=O)CSc1nc(N(C)C)nc(N(C)C)n1	9%	-9	-4	0%	-6%[2.29 µM]	-1%
Cc1ccc(NC(=O)c2noc(C(C)C)c2[N+](=O)[O-])cc1	7%	78*	55*	3%	0%	0%
